Among the data in PubChem BioAssay AID1458 (National Center for Advancing Translational Sciences (NCATS), 2008) are Potency values, retold here.

Among all 210,000 compounds or so, about 5,900 (2.8%) were called active. Entries that show only a call come without a potency. Roughly 5% stayed inconclusive and do not appear here. Calls come from the whole dose curve; as a rule, active = well fitted activation curve with a large enough effect; inconclusive = small, poorly fitted or top-dose-only effect; inactive = no such curve, though single readings can be large or run the other way. The sample as a whole holds a higher share of actives than the screen did.
Potency is the fitted concentration of half-maximal effect.

A short description of this assay: qHTS Assay for Enhancers of SMN2 Splice Variant Expression. Note: nearly all actives have a fitted effect of over 55% in size. The following applies: HEK293 SMN2-luciferase splicing reporter, luminescence, 30-36 h; series mostly up to 46.1 µM. The source says: NIH Chemical Genomics Center [NCGC] NIH Molecular Libraries Probe Production centers Network [MLPCN] MLPCN Grant: R03 MH084179-01 Assay Submitter (PI): Elliot Androphy NCGC Assay Overview: Spinal muscular atrophy (SMA) is caused by insufficient levels of the survival motor neuron protein SMN. The SMN locus on chromosome 5q13 contains two inverted copies of SMN called SMN1 and SMN2 which are 99% identical at the amino acid level. SMN1 is a fully functional protein and SMN2 skips exon 7 90% of the time. Skipping of exon 7 produces non-functional protein product. 10% of the SMN2 protein includes exon 7 and is fully functional. In the SMA disease state, mutations in the SMN1 locus are the cause of the disease state. Because only 10% of SMN2 is of the fully functional form, it is not sufficient to overcome the deficiency produced by the loss of the SMN1 product. A therapy that either increase the amount of SMN2 product made or to increase the inclusion of exon 7 has been proposed for the treatment of SMA. We have designed an assay to identify small molecules that can increase the amount of functional SMN2 product by appending a luciferase reporter gene after the native SMN2 gene, such that inclusion of exon 7 in the expressed product places the luciferase sequence in frame, thus generating functional luciferase enzyme.
NCGC Assay Protocol Summary: This screen utilizes a luciferase reporter gene assay, combining the promoter and splicing based cassettes in tandem with the major portion of the native SMN2 cDNA, and then transfected into HEK293 cells. Compounds that increase luciferase signal presumably enhance expression of the functional SMN2 splice variant. Passaging media contained DMEM w/ glutamax (+phenol red) 10% FCS, 1x pen/strep, 200 ug/ml hygro, 1x sodium pyruvate. Assay media contained DMEM w/ glutamax (-phenol red) 10% FCS, 1x pen strep, 1x pyruvate Sequence, Parameter, Value, Description (1) Cells, […], 2000 cells/well, 1536 TC treated White solid bottom plate (2) Time, 10-12 hours, 37C 5% CO2 (3) Compound, 23 nl, MLSMR Library (4) Control Compound, 23 nL, Sodium butyrate st 4.5mM (final) conc (5) Time, 30-36 hours, 37C 5% CO2 (6) Reagent, 3 ul, One Glo (TM) from Promega (7) Time, 5-15 minutes, Room temp (8) Detector, Viewlux: luminescent read, 60 second integration, high speed 2x binning Keywords: Spinal muscular atrophy, SMA, SMN2, high throughput screening, MLSMR, MLPCN, NIH Roadmap, qHTS and NCGC
A general note: qHTS replaces the single test concentration by a dilution series.
Take `Cn1c(C(=O)N2CCC(C(=O)N3CCN(c4ccccc4)CC3)CC2)cc2sccc21`: the Potency result was “inactive”.
Turning to `CCn1nnnc1SCC(=O)c1ccc(C)cc1C`, the Potency is 2.82 µM (active).
With `Cc1ccc(C)c(CN2C(=O)c3ccccc3S(=O)c3ccc(C(=O)N4CCOCC4)cc32)c1` (stereo not given) the entry was “inactive”.
`Cc1cccc(C)c1OC(=O)CSc1nnc(-c2ccccc2)o1`: the Potency result is “inactive”.
With `Cc1cc2nn(-c3ccc(Cl)cc3)nc2cc1NC(=O)C(C)C`, the Potency result is “inactive”.
Then `CCCCSc1nnc(-c2ccc(C)cc2)o1`, with 11.2 µM (active); and `C/C(=N\NC(=O)c1ccccc1C)c1ccc(N2CCOCC2)cc1`, with “inactive”.
For the compound `CC(C)(C)NC(=O)CSC(=Nc1ccccc1F)NC#N`, the Potency is 20 µM (active).
In the case of `COc1ccc(Cc2nc(-c3ccccn3)no2)cc1OC`, the Potency result is “inactive”.
With `O=C(O)c1ccc(NC(=O)C2CCCCC2)cc1`, the Potency entry was “inactive”.
In the case of `CCOc1ccc(CCNC(=O)CN(c2ccc(C)cc2)S(=O)(=O)N(C)C)cc1OCC`, the Potency result is “inactive”.
`CCn1cc(C(=O)N2CCN(c3cc(C)ccc3C)CC2)c(=O)c2cc(S(=O)(=O)N(C)C3CCCCC3)ccc21`: the Potency result is “inactive”.
With `CCc1ccc(CN(Cc2ccco2)C(=O)c2ccccc2Cl)cc1` the entry was “inactive”; with `FC(F)(F)c1cnc(Oc2ccccc2-c2nnc(-c3ccc(Cl)cc3)o2)c(Cl)c1`, “inactive”.
As for `Cc1cc(C)c(-c2n[nH]c3c2C(c2ccccc2F)N(CCO)C3=O)c(O)c1` (stereo not given), the Potency result was “inactive”.
Turning to `O=C(CSc1nnc(-c2ccco2)n1Cc1ccccc1)NC(=O)NCc1ccco1`, the Potency result is “inactive”.
On to `O=c1c2ccccc2nc(N/N=C/c2ccccc2)n1O`, for which the Potency result was “inactive”.
For the compound `CCS(=O)(=O)c1nc(S(=O)(=O)c2ccc(C)cc2)c(NCc2ccc(Cl)cc2)s1`, the Potency result was “inactive”.
`O=C(c1ccc2c(c1)N(Cc1ccccc1F)C(=O)c1ccccc1S2(=O)=O)N1CCOCC1`: the Potency entry is “inactive”.
Take `Cc1cccc(N(CC(=O)Nc2ccc(-c3nc4ccc(C)cc4s3)cc2)S(C)(=O)=O)c1`: the Potency result was “inactive”.
Turning to `COc1cc(C(=O)N2CCN(C(=O)COc3cccc(C)c3)CC2)cc(OC)c1OC`, the Potency entry is “inactive”.
With `Cc1cccc(NC(=O)c2cc3c(C)nn(-c4ccccc4)c3s2)c1` the entry was “inactive”; with `Cc1ccnc(NC(=O)CCCOc2ccccc2)c1`, “inactive”.
In the case of `COc1ccc(C(F)(F)F)cc1NC(=O)c1sc2nc(-c3cccs3)ccc2c1N`, the Potency entry is “inactive”.
Regarding `CC(C)CC(=O)N/C(N)=N/c1nc2ccccc2s1`, the Potency was 11.2 µM (active).
`C/C(=N\Nc1ncc(Cl)cc1Cl)c1ccc(S(=O)(=O)NCc2ccco2)cc1`: the Potency was 12.6 µM (active).
Then `Nc1nc2c(ncn2[C@@H]2O[C@H](COP(=O)(O)OP(=O)(O)OP(=O)(O)O)[C@@H](O)C2O)c(=O)[nH]1` (stereo not given in full), with “inactive”; and `Cc1cccc(Cn2c(SCc3ccc(C(=O)N4CCC(C)CC4)cc3)nc3ccncc32)c1`, with “inactive”.
Consider `Cc1ccc(NC(=O)c2csc3c2CCCC3)cc1`, for which the Potency is 4.47 µM (active).
With `CC1CCN(C(=O)Cn2c(=O)n(-c3ccc(Cl)cc3)c(=O)c3c4c(sc32)CCC4)CC1` the entry was “inactive”; with `COc1ccc(/C=C2\NC(=O)[C@@H]3Cc4ccccc4CN3C2=O)cc1`, “inactive”; with `CCc1nnc(NC(=O)c2cccs2)s1`, “inactive”.
Then `CCCSc1ncc(Cl)c(C(=O)Nc2sc3c(c2C(=O)NCCOC)CCCC3)n1`, with “inactive”.
For `Cc1ccc(C(=O)Nc2nc(-c3ccccc3)ns2)cc1`, the Potency result is “inactive”.
Then `CCOc1ccc(S(=O)(=O)N(CC(=O)NCCSCc2ccc(C)cc2)c2ccccc2)cc1`, with “inactive”.
Then `CCCC(=O)Nc1nc2ccc(NC(=O)c3c(F)c(F)c(OC)c(F)c3F)cc2s1`, with “inactive”; and `O=C(CN1C(=O)COc2ccc(S(=O)(=O)N3CCCCCC3)cc21)N1CCN(c2cccc(C(F)(F)F)c2)CC1`, with “inactive”.
Turning to `CC(=O)c1sc(NC(=O)c2ccc(C)cc2)nc1C`, the Potency is 5.62 µM (active).
Then `O=C(CS(=O)(=O)Cc1ccccc1)NCC1CCCO1` (stereo not given), with “inactive”.
For the compound `Cc1cc2oc(C(=O)N(Cc3ccc(Cl)cc3)Cc3ccco3)c(C)c2cc1Cl`, the Potency entry is “inactive”.
In the case of `CCCNC(=O)C(CC)n1nc(CC)n2c(cc3oc(C)cc32)c1=O` (stereo not given), the Potency entry is “inactive”.
Turning to `CCC(=O)N1CCc2cc(S(=O)(=O)NC(Cc3ccccc3)C(=O)NCc3ccc(C)cc3)ccc21` (stereo not given), the Potency entry is “inactive”.
In the case of `COc1cccc(C(=O)NNC(=O)c2ccccc2Br)c1`, the Potency entry is “inactive”.
On to `COc1ccc2nc(NC(=O)c3ccc(Br)s3)sc2c1`, for which the Potency is 11.2 µM (active).
As to `COc1ccc(/C=N/Nc2nc3ccccc3o2)cc1OC`, the Potency is 6.31 µM (active).
As to `Cc1ccc(CNC(=O)CCc2c(C)nc3nc(CNC(=O)OC(C)(C)C)nn3c2C)cc1`, the Potency entry is “inactive”.
Then `CC(C)c1ccc(NC(=O)CN(C)S(=O)(=O)c2ccc3c(c2)c(=O)n(C)c(=O)n3C)cc1`, with “inactive”; and `COc1cccc(NC(=O)N2CCN(C(=O)c3nsc4ccccc34)CC2)c1`, with “inactive”.
For `COc1cccc(-c2nc(S(=O)(=O)c3ccc(C)cc3)c(NCc3ccccc3)o2)c1`, the Potency entry is “inactive”.
For `Cc1occc1C(=O)Nc1nnc(-c2ccncc2)s1`, the Potency result is “inactive”.
In the case of `O=C(NC1=NCCS1)[C@H](Cc1ccccc1)N1C(=O)c2ccccc2C1=O`, the Potency result is “inactive”.
For `COc1ccc(-c2nc3c(c(SCC(=O)Nc4ccc(C(=O)O)cc4)n2)Cc2ccccc2O3)cc1`, the Potency entry is “inactive”.
As to `N#Cc1c(NC(=O)C2CCCO2)sc2c1CCCCC2` (stereo not given), the Potency is 6.31 µM (active).
For `O=C(Cn1c(=O)n(-c2ccc(F)cc2)c(=O)c2sc3ccccc3c21)NC1CCCC1`, the Potency entry was “inactive”.
Consider `CCN(CC)S(=O)(=O)c1cccc(C(=O)Nc2ccccc2)c1`, for which the Potency result is “inactive”.
Turning to `COc1cc(OC)cc(C(=O)Nc2c(C(=O)Nc3ccc(F)cc3)oc3ccccc23)c1`, the Potency result was “inactive”.
With `Cc1ccc(C(=O)Nc2ccc(C)c(S(=O)(=O)N(C)C)c2)s1`, the Potency was 12.6 µM (active).
For the compound `Cc1cccc(NC(=O)Nc2nnc(-c3ccccc3)o2)c1`, the Potency result was “inactive”.
Turning to `O=C(c1ccccc1F)N1CCC(c2nc3c(nnn3Cc3cccc(F)c3)c(=O)[nH]2)CC1`, the Potency entry is “inactive”.
With `O=C(C1CC1)N1CCc2cc(Br)cc(S(=O)(=O)N3CCN(c4ccccc4F)CC3)c21`, the Potency entry was “inactive”.
In the case of `CCOC(=O)c1cc2c(=O)n3ccccc3nc2n(CC2CCCO2)c1=NC(=O)c1ccccc1F` (stereo not given), the Potency entry is “inactive”.
In the case of `Cc1cc(NC(=O)Cn2nc(C(F)(F)F)c3c2CCCC3)no1`, the Potency is 14.1 µM (active).
As for `COc1ccccc1Nc1c2c(nc3ccc(NC(=O)/C=C/c4cc(OC)c(OC)c(OC)c4)cc13)CCCC2`, the Potency result was “inactive”.
As for `COc1ccc(C2COC(=O)C2=N)c(NC(=O)c2ccccc2)c1` (stereo not given), the Potency entry is “inactive”.
Then `Cc1cc(=O)oc(C)c1C(=O)N1CCCCC1`, with “inactive”.
